Reference: PubChem BioAssay
For some of these results: Results with a measured potency or affinity are listed apart. Activity calls are given as the source filed them. Unless noted, how the calls were made is not given here.

How the values were obtained:
[1] = antimalarial activity against Dd2 strain (AID 2302;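 active means growth inhibition above 50% at the single 2 µM test dose, taken to imply half-maximal potency below 2 µM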;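 further: 0% = DMSO untreated growth and 100% = chloroquine plus artemisinin killed control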); conditions: P. falciparum Dd2 in RBCs, LDH growth readout, 72 h; at 2 µM; hits give high values
[2] = HepG2 cytotoxicity, primary screen, cytotoxicity control for P. falciparum antimalarial project, cell-based, ATP luminescence (AID 2303;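 active means inhibition above 50%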;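 further: 0% = DMSO wells and 100% = digitonin-killed cells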); conditions: HepG2 viability, 24-48 h, at 10 µM, hits give high values
[3] = molecular target: L-lactate dehydrogenase (Plasmodium falciparum (isolate CDC / Honduras)) (UniProt Q27743); test: PfLDH activity inhibition – cell lysate, 3D7 strain, counter-screen for P. falciparum growth inhibition project (AID 2304);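 further: 0% = vehicle and 100% = reference inhibitor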; conditions: P. falciparum 3D7 crude extract, LDH APAD/NBT absorbance; at 2 µM; hits give high values
[4] = inhibition of 3D7 malaria parasite growth – strain 3D7 (AID 2306);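 further: 0% = DMSO wells and 100% = chloroquine plus artemisinin control wells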; conditions: P. falciparum 3D7 erythrocytic growth, LDH absorbance, 72 h; at 2 µM; hits give high values
[5] = molecular target: Calcium-dependent protein kinase 1 (Plasmodium falciparum (isolate 3D7)) (UniProt P62344); test: PfCDPK1 kinase inhibitors, biochemical, TCAMS library (AID 1159585; cut-off not given, nearly all actives have IC50 up to about 0.98 µM;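 further: inhibitors leave more ATP so luminescence rises with inhibition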); conditions: recombinant PfCDPK1, Kinase-Glo ATP depletion luminescence
[6] = molecular target: Plasmodium falciparum protein kinase 6 (PK6, PF3D7_1337100) (UniProt Q8IDW1); test: PfPK6 kinase inhibitors, biochemical, TCAMS library (AID 1159586); conditions: recombinant PfPK6, Kinase-Glo ATP depletion luminescence
[7] = molecular target: Protein kinase 7 (PK7), Plasmodium falciparum 3D7 (PF3D7_0213400) (UniProt Q7YTF7); test: inhibition of Plasmodium PK7 catalytic activity – biochemical, TCAMS antimalarial set, Kinase-Glo luminescence (AID 1159587); conditions: recombinant PfPK7, Kinase-Glo ATP depletion luminescence
[8] = molecular target: Calcium-dependent protein kinase 4 (Plasmodium falciparum (isolate 3D7)) (UniProt Q8IBS5); test: PfCDPK4 kinase inhibitors, biochemical, TCAMS library (AID 1159588; cut-off not given, nearly all actives have IC50 up to about 0.91 µM); conditions: recombinant PfCDPK4, Kinase-Glo ATP depletion luminescence
Chain of Calcium-dependent protein kinase 4 (Plasmodium falciparum (isolate 3D7)) (Q8IBS5 whole entry, looked up): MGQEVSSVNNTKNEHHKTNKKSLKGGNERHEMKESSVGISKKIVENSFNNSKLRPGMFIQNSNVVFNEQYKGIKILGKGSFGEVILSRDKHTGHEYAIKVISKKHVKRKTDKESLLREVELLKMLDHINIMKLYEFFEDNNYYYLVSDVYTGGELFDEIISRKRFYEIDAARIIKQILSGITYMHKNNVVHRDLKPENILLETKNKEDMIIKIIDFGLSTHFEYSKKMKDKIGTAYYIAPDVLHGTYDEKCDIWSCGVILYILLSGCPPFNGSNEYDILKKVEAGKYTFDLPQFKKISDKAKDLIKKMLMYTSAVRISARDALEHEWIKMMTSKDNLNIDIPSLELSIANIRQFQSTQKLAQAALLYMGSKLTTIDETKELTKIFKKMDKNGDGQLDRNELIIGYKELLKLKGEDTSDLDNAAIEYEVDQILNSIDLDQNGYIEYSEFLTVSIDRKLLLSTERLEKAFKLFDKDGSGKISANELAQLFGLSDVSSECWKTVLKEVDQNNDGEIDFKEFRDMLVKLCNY

Chain of Plasmodium falciparum protein kinase 6 (PK6, PF3D7_1337100) (Q8IDW1 1-305): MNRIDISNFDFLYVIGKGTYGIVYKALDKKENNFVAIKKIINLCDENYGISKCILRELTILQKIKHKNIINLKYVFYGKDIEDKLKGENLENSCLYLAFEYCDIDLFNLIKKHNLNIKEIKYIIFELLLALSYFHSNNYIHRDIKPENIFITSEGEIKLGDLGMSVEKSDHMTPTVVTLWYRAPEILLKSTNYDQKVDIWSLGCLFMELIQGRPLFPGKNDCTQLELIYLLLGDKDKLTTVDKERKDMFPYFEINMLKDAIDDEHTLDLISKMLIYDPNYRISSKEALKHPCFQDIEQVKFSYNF
Chain of Calcium-dependent protein kinase 1 (Plasmodium falciparum (isolate 3D7)) (P62344 whole entry, looked up): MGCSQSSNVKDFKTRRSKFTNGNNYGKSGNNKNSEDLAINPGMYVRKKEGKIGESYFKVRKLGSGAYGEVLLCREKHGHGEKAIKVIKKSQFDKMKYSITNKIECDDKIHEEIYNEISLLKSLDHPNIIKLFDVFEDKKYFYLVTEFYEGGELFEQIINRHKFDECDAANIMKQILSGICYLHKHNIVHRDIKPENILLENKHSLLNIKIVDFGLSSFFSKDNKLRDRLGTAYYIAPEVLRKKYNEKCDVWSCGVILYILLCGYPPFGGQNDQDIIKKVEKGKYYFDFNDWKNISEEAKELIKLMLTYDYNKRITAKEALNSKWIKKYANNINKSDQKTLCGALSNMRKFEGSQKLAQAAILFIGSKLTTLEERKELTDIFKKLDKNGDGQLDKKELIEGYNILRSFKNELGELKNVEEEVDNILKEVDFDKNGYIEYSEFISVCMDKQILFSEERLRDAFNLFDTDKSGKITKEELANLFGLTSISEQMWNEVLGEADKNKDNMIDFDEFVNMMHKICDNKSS
Chain of Protein kinase 7 (PK7), Plasmodium falciparum 3D7 (PF3D7_0213400) (Q7YTF7 1-343): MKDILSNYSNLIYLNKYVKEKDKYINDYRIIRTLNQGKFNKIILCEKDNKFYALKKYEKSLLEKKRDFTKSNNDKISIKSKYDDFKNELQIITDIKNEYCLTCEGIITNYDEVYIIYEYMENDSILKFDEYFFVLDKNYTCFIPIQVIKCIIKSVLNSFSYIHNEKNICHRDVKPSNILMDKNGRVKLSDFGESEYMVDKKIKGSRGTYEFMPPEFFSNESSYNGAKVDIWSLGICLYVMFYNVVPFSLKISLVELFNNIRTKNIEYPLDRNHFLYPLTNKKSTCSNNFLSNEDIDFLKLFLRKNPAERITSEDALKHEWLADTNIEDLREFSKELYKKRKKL
Chain of L-lactate dehydrogenase (Plasmodium falciparum (isolate CDC / Honduras)) (Q27743 whole entry, looked up): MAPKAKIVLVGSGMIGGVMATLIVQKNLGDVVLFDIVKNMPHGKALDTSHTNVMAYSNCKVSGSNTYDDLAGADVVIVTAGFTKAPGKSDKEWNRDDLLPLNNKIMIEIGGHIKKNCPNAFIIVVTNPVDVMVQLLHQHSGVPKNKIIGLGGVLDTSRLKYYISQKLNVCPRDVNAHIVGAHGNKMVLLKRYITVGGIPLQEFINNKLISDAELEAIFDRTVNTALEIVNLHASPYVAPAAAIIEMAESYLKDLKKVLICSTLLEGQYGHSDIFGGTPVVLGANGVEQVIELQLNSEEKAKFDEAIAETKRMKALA

COc1cc(C(=O)NC2CCc3ccccc32)cc(Cl)c1OC (stereo not drawn)
active: growth inhibition [1] 60% | growth inhibition [4] 85%
inactive: inhibition [2] 12% | inhibition [3] -4% | outcome [5] | outcome [6] | outcome [7] | outcome [8]

O=C(Nc1cccc(-c2ccc(CN3CCCC3)cc2)c1)c1ccc(Cl)cc1
inactive: growth inhibition [1] 47% | inhibition [2] 29% | inhibition [3] -1% | outcome [5] | outcome [6] | outcome [7] | outcome [8]
active: growth inhibition [4] 100%

Cc1cc(C=C(P(=O)(OC(C)C)OC(C)C)P(=O)(OC(C)C)OC(C)C)c2ccccc2c1O
active: growth inhibition [1] 54% | growth inhibition [4] 85%
inactive: inhibition [2] 15% | inhibition [3] -6% | outcome [5] | outcome [6] | outcome [7] | outcome [8]

Nc1nccc2ccc(-c3ccnc(NCc4cccnc4)n3)cc12
inactive: inhibition [2] 11% | inhibition [3] -3% | outcome [5] | outcome [6] | outcome [7] | outcome [8]
active: growth inhibition [1] 95% | growth inhibition [4] 101%

CCOC(=O)c1c(C)n(-c2ccccc2)c2ccc(OC(=O)COc3ccc(Cl)cc3Cl)cc12
inactive: inhibition [2] 11% | inhibition [3] 3% | outcome [5] | outcome [6] | outcome [7] | outcome [8]
active: growth inhibition [1] 87% | growth inhibition [4] 99%

Cc1cccc2[nH]c(-c3ccc(-c4ccc(CNCCNC(=O)c5ccnn5C)cc4)s3)nc12
active: growth inhibition [1] 97% | growth inhibition [4] 101%
inactive: inhibition [2] 20% | inhibition [3] -1% | outcome [5] | outcome [6] | outcome [7] | outcome [8]

COc1ccc2nccc([C@@H](O)CN3CC[C@H](NCc4cnc5c(c4)NC(=O)CS5)[C@H](F)C3)c2c1
inactive: inhibition [2] -4% | inhibition [3] -2% | outcome [5] | outcome [6] | outcome [7] | outcome [8]
active: growth inhibition [1] 90% | growth inhibition [4] 90%

Cc1cc(-c2ccc(CNCc3ccc(F)cc3)cc2)ccc1S(=O)(=O)NCCN1CCCC1
inactive: growth inhibition [1] 41% | inhibition [3] -1% | outcome [5] | outcome [6] | outcome [7] | outcome [8]
active: inhibition [2] 95% | growth inhibition [4] 100%

O=C(NCCc1ccccc1)N(Cc1ccccc1-c1cccc(CNCCc2ccccc2)c1)C1CCN(Cc2ccccc2)CC1
inactive: inhibition [3] 4% | outcome [5] | outcome [6] | outcome [7] | outcome [8]
active: growth inhibition [1] 88% | inhibition [2] 100% | growth inhibition [4] 100%

COc1ccc2c(=O)c3ccc(OC)cc3[nH]c2c1
inactive: inhibition [2] 12% | inhibition [3] 1% | outcome [5] | outcome [6] | outcome [7] | outcome [8]
active: growth inhibition [1] 75% | growth inhibition [4] 93%

O=C(Nc1ccc(Cn2ncc(N3CCCNCC3)c(Cl)c2=O)cc1)Nc1cc(F)cc(C(F)(F)F)c1
active: growth inhibition [4] 101%
inactive: growth inhibition [1] 44% | inhibition [2] 35% | inhibition [3] 4% | outcome [5] | outcome [6] | outcome [7] | outcome [8]

COc1cc2ccccc2c(OC)c1CNCCCCCCNCc1c(OC)cc2ccccc2c1OC
inactive: inhibition [3] 0% | outcome [5] | outcome [6] | outcome [7] | outcome [8]
active: growth inhibition [1] 91% | inhibition [2] 100% | growth inhibition [4] 93%

O=C(/C=C/c1ccc(C(F)(F)F)cc1)N1CCC(CCN2CCC(c3c[nH]c4ccccc34)CC2)CC1
inactive: inhibition [3] -11% | outcome [5] | outcome [6] | outcome [7] | outcome [8]
active: growth inhibition [1] 77% | inhibition [2] 70% | growth inhibition [4] 100%

COc1cc(C=NNc2cc(C)nc3ccccc23)cc(OC)c1OC
active: growth inhibition [1] 95% | growth inhibition [4] 102%
inactive: inhibition [2] 5% | inhibition [3] -1% | outcome [5] | outcome [6] | outcome [7] | outcome [8]

O=c1cc(NCCCNCc2cc3c(Cl)cc(Cl)cc3[nH]2)[nH]c2ccccc12
inactive: growth inhibition [1] -2% | inhibition [2] -10% | inhibition [3] -3% | outcome [5] | outcome [6] | outcome [7] | outcome [8]
active: growth inhibition [4] 101%

COc1cc(Cc2cnc(N)nc2N)ccc1OCc1cccc(Oc2ccccc2)c1
inactive: growth inhibition [1] 21% | inhibition [2] 18% | inhibition [3] 0% | outcome [5] | outcome [6] | outcome [7] | outcome [8]
active: growth inhibition [4] 84%

Oc1ccc(CCNc2nc(N/N=C/C=C/c3ccc(Cl)cc3)nc(N3CCNCC3)n2)cc1
inactive: inhibition [2] 17% | inhibition [3] 2% | outcome [5] | outcome [6] | outcome [7] | outcome [8]
active: growth inhibition [1] 52% | growth inhibition [4] 98%

CN1CCN(c2ccnc3ccc(NC(=O)Nc4ccc(-c5ccccc5)cc4)cc23)CC1
active: growth inhibition [4] 99%
inactive: growth inhibition [1] 41% | inhibition [2] -10% | inhibition [3] -7% | outcome [5] | outcome [6] | outcome [7] | outcome [8]

CCCNCc1ccc(-c2ccc(CNC3Cc4ccccc4C3)cc2)nc1
active: growth inhibition [4] 97%
inactive: growth inhibition [1] 32% | inhibition [2] 23% | inhibition [3] 1% | outcome [5] | outcome [6] | outcome [7] | outcome [8]

Oc1ccc(CCNCCCCCCNCCc2ccc(Br)cc2)cc1O
active: growth inhibition [4] 99%
inactive: growth inhibition [1] 5% | inhibition [2] 2% | inhibition [3] -2% | outcome [5] | outcome [6] | outcome [7] | outcome [8]

Cc1c(CNCCCNc2nc3ccncc3[nH]2)sc(Br)c1Br
active: growth inhibition [4] 87%
inactive: growth inhibition [1] 1% | inhibition [2] -10% | inhibition [3] 3% | outcome [5] | outcome [6] | outcome [7] | outcome [8]

O=C(NC1CCN(c2ccnc3ccccc23)C1)c1cccc(C(F)(F)F)c1 (stereo not drawn)
active: growth inhibition [1] 86% | growth inhibition [4] 94%
inactive: inhibition [2] 28% | inhibition [3] 6% | outcome [5] | outcome [6] | outcome [7] | outcome [8]

O=C(Nc1ccc(Cl)cc1F)N[C@H]1CCN(CCCCCNC(=O)[C@@H]2C[C@H]2c2ccc(Cl)c(Cl)c2)C1
active: growth inhibition [4] 87%
inactive: growth inhibition [1] -3% | inhibition [2] 29% | inhibition [3] 3% | outcome [5] | outcome [6] | outcome [7] | outcome [8]

COc1ccc(CCn2c(=N)c(C(=O)NCc3ccccc3)cc3c(=O)n4ccccc4nc32)cc1
active: growth inhibition [4] 100%
inactive: growth inhibition [1] 18% | inhibition [2] 14% | inhibition [3] -1% | outcome [5] | outcome [6] | outcome [7] | outcome [8]

O=C(Nc1ccccc1)Nc1cccc(-c2cccc(-c3nc4ccc(F)cc4[nH]3)c2)c1
active: growth inhibition [4] 99%
inactive: growth inhibition [1] 41% | inhibition [2] 38% | inhibition [3] 4% | outcome [5] | outcome [6] | outcome [7] | outcome [8]

CS(=O)(=O)c1ccc(CNCc2ccc(-c3ccc(-c4nc5ccc(C(F)(F)F)cc5[nH]4)s3)cc2)cc1
inactive: inhibition [2] 49% | inhibition [3] -5% | outcome [5] | outcome [6] | outcome [7] | outcome [8]
active: growth inhibition [1] 98% | growth inhibition [4] 102%

Cc1cc(N)c2cc(NC(=O)/C=C/c3ccccc3Cl)ccc2n1
active: growth inhibition [1] 98% | inhibition [2] 81% | growth inhibition [4] 100%
inactive: inhibition [3] -2% | outcome [5] | outcome [6] | outcome [7] | outcome [8]

NCc1cccc(-c2ccc3ccnc(N)c3c2)c1
inactive: inhibition [2] 7% | inhibition [3] 0% | outcome [5] | outcome [6] | outcome [7] | outcome [8]
active: growth inhibition [1] 96% | growth inhibition [4] 101%

COC(=O)c1cccc(CNCc2ccc(-c3ccc(-c4nc5ccc(C(F)(F)F)cc5[nH]4)s3)cc2)c1
active: growth inhibition [1] 96% | growth inhibition [4] 101%
inactive: inhibition [2] 34% | inhibition [3] -2% | outcome [5] | outcome [6] | outcome [7] | outcome [8]

O=C(Nc1ccc(-c2cccc(-c3nc4ccc(F)cc4[nH]3)c2)cc1)c1ccncc1
active: inhibition [2] 58% | growth inhibition [4] 96%
inactive: growth inhibition [1] 18% | inhibition [3] -5% | outcome [5] | outcome [6] | outcome [7] | outcome [8]

Cc1cc(-c2cc(Cl)ccc2Cl)no1
active: growth inhibition [1] 97% | growth inhibition [4] 96%
inactive: inhibition [2] 36% | inhibition [3] -8% | outcome [5] | outcome [6] | outcome [7] | outcome [8]

COc1ccccc1Nc1nc(C)cc(NCc2ccc(-c3c(C)noc3C)cc2)n1
active: growth inhibition [4] 98%
inactive: growth inhibition [1] 13% | inhibition [2] 12% | inhibition [3] -6% | outcome [5] | outcome [6] | outcome [7] | outcome [8]

Nc1nc(N)c2c(ccc3c2ccn3C2CCCCC2)n1
active: inhibition [2] 67% | growth inhibition [4] 97%
inactive: growth inhibition [1] 46% | inhibition [3] 0% | outcome [5] | outcome [6] | outcome [7] | outcome [8]

CC(=O)Nc1cccc(CNCc2ccc(-c3cnc(N4CCCC(c5ccccc5)C4)nc3)cc2)c1 (stereo not drawn)
inactive: growth inhibition [1] 22% | inhibition [2] 16% | inhibition [3] 3% | outcome [5] | outcome [6] | outcome [7] | outcome [8]
active: growth inhibition [4] 84%

CS(=O)(=O)N(c1ccccc1)c1cc(C(=O)N[C@@H](Cc2ccccc2)[C@H](O)CNC2CC2)cc(N2CCCC2=O)c1
inactive: inhibition [2] 1% | inhibition [3] 4% | outcome [5] | outcome [6] | outcome [7] | outcome [8]
active: growth inhibition [1] 98% | growth inhibition [4] 100%

CN(C)Cc1cccc(-c2ccc(NC(=O)c3ccc4c(=O)n(CCN5CCCCC5)cnc4c3)cc2)c1
inactive: inhibition [2] 23% | inhibition [3] -1% | outcome [5] | outcome [6] | outcome [7] | outcome [8]
active: growth inhibition [1] 67% | growth inhibition [4] 101%

CC(C)(C)c1ccc(CN2CCC(NC(=O)c3ccc(-c4cccc(C(F)(F)F)c4)s3)CC2)cc1
active: growth inhibition [1] 96% | inhibition [2] 97% | growth inhibition [4] 100%
inactive: inhibition [3] -5% | outcome [5] | outcome [6] | outcome [7] | outcome [8]

CCCNCc1ccc(-c2ccc(CN(CCOC)C(=O)/C=C/c3ccccc3C)cc2)nc1
inactive: growth inhibition [1] 39% | inhibition [2] 13% | inhibition [3] 2% | outcome [5] | outcome [6] | outcome [7] | outcome [8]
active: growth inhibition [4] 95%

CC(C)CCn1c(Sc2ccc([N+](=O)[O-])cc2C(F)(F)F)nnc1-c1ccccc1Cl
active: growth inhibition [4] 99%
inactive: growth inhibition [1] 43% | inhibition [2] -5% | inhibition [3] 6% | outcome [5] | outcome [6] | outcome [7] | outcome [8]

COc1cc2nc(NCc3ccccc3)nc(NCc3ccccc3)c2cc1OC
inactive: inhibition [3] -3% | outcome [5] | outcome [6] | outcome [7] | outcome [8]
active: growth inhibition [1] 102% | inhibition [2] 66% | growth inhibition [4] 102%

COc1ccc(NC(=O)[C@H](Cc2ccccc2)Nc2cc(C)nc(NCC3CCCCC3)n2)cc1
active: growth inhibition [1] 83% | growth inhibition [4] 100%
inactive: inhibition [2] 9% | inhibition [3] 1% | outcome [5] | outcome [6] | outcome [7] | outcome [8]
